# Out of some 310,000 compounds screened, about 1,900 (0.61%) were called active. Roughly 8% stayed inconclusive and do not appear here. The calls are words filed in the database; no cut-off is given here. The full list was thinned out, with actives kept by preference.
# Experiment: qHTS for Stage-Specific Inhibitors of Vaccinia Orthopoxvirus: mCherry Reporter Primary qHTS.
# Type: functional
# Settings: read-out: Potency
row,Structure (SMILES),AC50
1,CN(C)C(=O)CCc1ccc2c3c([nH]c2c1)[C@]1(C)[C@@H](C(=O)N2CCCCC2)C[C@H](CC(=O)NCCN2CCOCC2)C(=O)N1CC3,316 µM (active)
2,Cc1cccc2c1N(CCCCI)C=S2C (stereo not drawn),4.47 µM (active)
3,C[C@H]1O[C@@H](O[C@H]2[C@@H](O)C[C@H](O[C@H]3[C@@H](O)C[C@H](O[C@H]4CC[C@@]5(C)[C@H](CC[C@@H]6[C@@H]5CC[C@]5(C)[C@@H](C7=CC(=O)OC7)[C@@H](O)C[C@]65O)C4)O[C@@H]3C)O[C@@H]2C)C[C@H](O)[C@@H]1O [GITOXIN],355 µM (active)

# — ChEMBL document CHEMBL1201862, “PubChem BioAssay data set” (2004)
